Screening results as filed in PubChem.
Sm TGR inh: blocks Schistosoma mansoni thioredoxin glutathione reductase; hit rate 3% among 360,000; Potency, µM (highest dose often 114 µM), actives largely listed as inhibitors; purified TGR, DTNB reduction, TNB absorbance 405 nm; Q962Y6; AID 485364; further: nearly all actives have a fitted effect of over 60% in size
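First, TGR (20 nM dispensed) and NADPH were mixed with compound. Second, a 15 min room-temperature incubation followed. Third, further NADPH and then DTNB were added to start the reaction. Finally, TNB absorbance was monitored kinetically.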
Pf growth 48h: P. falciparum growth inhibition at 48 hours (one generation); P. falciparum luciferase growth in erythrocytes, 48 h; Potency, µM (highest dose often 28.7 µM), hits mostly inhibitors; hit rate 5.9% among 310,000; AID 504832
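Growth was read as firefly luciferase luminescence after a 48 h, 37 C, 5% CO2 exposure of compounds to reporter-bearing P. falciparum cultures (0.1% parasitemia, 2% hematocrit final) in Albumax-supplemented RPMI 1640.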
SARS PLP yeast: blocks SARS-CoV papain-like protease in a yeast assay; S. cerevisiae expressing SARS-CoV PLpro, growth rescue; Potency, µM (doses to about 32.9 µM), hits mostly activators; hit rate 0.19% among 330,000; calls by dose curve; further: nearly all actives have a fitted effect of over 55% in size
HCV inhibitor: inhibitors of hepatitis C virus infection; Huh7.5.1 HCVcc-Cre infection, luciferase reporter, 44 h; Potency, µM (highest dose often 41.8 µM), actives largely listed as inhibitors; hit rate 3.4% among 340,000; AID 651820
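Reporter virus HCVcc-Cre (~0.5 moi) infects cells exposed to compound; seeding density 1,000 cells/well with 4 h settling beforehand. Luminescence, 15 sec read, taken 44 h post-infection following a 15 min RT substrate incubation.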
HCMV antiviral: human cytomegalovirus inhibition. HFF cells, HCMV-luciferase reporter, 72 h; stronger effect = lower value. activity change, negative = inhibition, % at 57.5 µM. hit rate 4.5% among 410,000; in the data active means activity change below about -60%; inconclusive means no clear call, values can overlap the other calls; inactive means above about -39%
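Two-dose cell screen: HFF monolayers treated with compounds and infected with luciferase-expressing HCMV at 1 PFU/cell, 72 h at 37C, then lysed for luciferase measurement.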
Pf growth 96h: P. falciparum growth inhibition at 96 hours. P. falciparum luciferase reporter growth, 96 h. Potency, µM (titrated, usually from 28.7 µM), hits mostly inhibitors. hit rate 6.9% among 320,000. AID 504834
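Two-generation exposure (96 h) targets delayed-death phenotype. Reporter parasites carrying integrated firefly luciferase, in red cells at 2% hematocrit and 0.05% parasitemia final, kept at 37 C, 5% CO2; luminescence loss indicates inhibition.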
A number is an active result; [ ] = dose if it differs, or a comment. Hits are enriched below; roughly 15% of the tested compounds scored in any of these assays. Unless noted, the call rests on the fitted dose curve; in most records, active means well fitted curve in the direction sought with a large enough effect; inconclusive means small, poorly fitted or top-dose-only effect, or another doubt; inactive means no such curve, though single readings can be large; an effect the other way counts as inactive or inconclusive.

`CCCNC(=O)c1cccc(C(F)(F)F)c1` gave Sm TGR inh inactive, Pf growth 48h inactive, SARS PLP yeast inactive, HCV inhibitor inactive, HCMV antiviral inactive and Pf growth 96h inactive.
`N#Cc1cn(C2OC(CO)C(O)C2O)c2ncnc(N)c12` (stereo not drawn) gave HCV inhibitor inconclusive and HCMV antiviral -99.9.
`COC(=O)C1=C(C(=O)OC)[C@@H]2N(C)c3ccc(OC)cc3[C@@]23C[C@@H](C(=O)OC)N(S(=O)(=O)c2ccc(OC)cc2)C3=N1` gave Sm TGR inh inactive, Pf growth 48h 9.3µM, SARS PLP yeast inactive, HCV inhibitor inconclusive, HCMV antiviral inactive and Pf growth 96h inconclusive.
Screening CCOc1cccc2cc(C(=O)NCc3ccc(OC)cc3)c(=N)oc12 returned Sm TGR inh inactive, Pf growth 48h inconclusive, SARS PLP yeast inactive, HCV inhibitor inactive, HCMV antiviral inactive and Pf growth 96h 10.4µM.
Screening Cc1nn(-c2ccccc2)c(C)c1-c1nnc(C(F)(F)F)o1 returned Sm TGR inh inactive, Pf growth 48h inactive, SARS PLP yeast inactive, HCV inhibitor inactive and Pf growth 96h inactive.
For Cc1cc(C(=O)NNC(=O)c2ccc(Cl)cc2)c2ccccc2n1 the results were Sm TGR inh inactive, Pf growth 48h inactive, SARS PLP yeast inactive, HCV inhibitor inactive, HCMV antiviral inactive and Pf growth 96h inactive.
Screening CCOC(=O)c1c(C)oc2c1c(C(c1cccnc1)N1CCN(C)CC1)c(O)c1ccccc12 (stereo not drawn) returned Sm TGR inh 0.56µM, Pf growth 48h inactive, SARS PLP yeast inactive, HCV inhibitor 11µM and Pf growth 96h inactive.
For O=[N+]([O-])c1cc(/C=N/NC(=S)Nc2ccccc2Cl)ccc1Cl the results were Sm TGR inh inactive, Pf growth 48h inactive, SARS PLP yeast inactive, HCV inhibitor inconclusive, HCMV antiviral inactive and Pf growth 96h inactive[5.75 µM].
For O=C(CN(C(=O)c1cccc([N+](=O)[O-])c1)C1CCCCC1)Nc1ccc(Cl)c([N+](=O)[O-])c1 the results were Sm TGR inh inactive, Pf growth 48h 1.85µM, SARS PLP yeast inactive, HCV inhibitor inconclusive, HCMV antiviral inactive and Pf growth 96h inconclusive.
O=C(CC1CCCCC1)Nc1ncn[nH]1 was read as Sm TGR inh inactive, Pf growth 48h inactive, SARS PLP yeast inactive, HCV inhibitor inactive, HCMV antiviral inactive and Pf growth 96h 2.9µM.
`Cc1ccc(NS(=O)(=O)c2ccc3c(c2)[C@H]2C=CC[C@H]2[C@@H](c2ccc(F)cc2)N3)cc1C` gave Sm TGR inh inconclusive and HCMV antiviral inactive.
CCCc1cc(N2CCN(c3cc(Cl)ccc3C)CC2)n2cnnc2n1 was read as Sm TGR inh inactive and HCMV antiviral inactive.
Screening COc1ccc(-n2c(CCC(=O)O)ccc2-c2ccc(F)cc2)c(OC)c1 returned Sm TGR inh 45µM, Pf growth 48h inactive, SARS PLP yeast inactive, HCV inhibitor inactive, HCMV antiviral inactive and Pf growth 96h inactive.
Screening CC1(c2ccncc2)Nc2ccccc2-c2nc3ccccc3n21 (stereo not drawn) returned Sm TGR inh inactive, Pf growth 48h 3.3µM, SARS PLP yeast inactive, HCV inhibitor inactive, HCMV antiviral inactive and Pf growth 96h 2.6µM.
For CNC(=O)c1ccc2nc(Cc3ccccc3)oc2c1 the results were Sm TGR inh inactive and HCMV antiviral inactive.
For O=C(NC(=S)N1CCN(c2ccccc2)CC1)c1ccccc1 the results were Sm TGR inh inactive, Pf growth 48h 10µM, SARS PLP yeast inactive, HCMV antiviral inactive and Pf growth 96h 4.7µM.
`CCOC(=O)c1c(C)nc2sc3c(=O)n(-c4ccc(C(C)=O)cc4)nnc3c2c1-c1ccc(OC)cc1` gave Sm TGR inh inactive, Pf growth 48h inconclusive, SARS PLP yeast inactive, HCV inhibitor 8.9µM, HCMV antiviral inactive and Pf growth 96h inactive.
For O=C(c1ccco1)c1coc2c1cc(O)c1ccccc12 the results were Pf growth 48h inconclusive, SARS PLP yeast inactive, HCV inhibitor inactive, HCMV antiviral inactive and Pf growth 96h inconclusive.
For Cc1noc(C)c1CSc1nc2ccccc2c(=O)n1-c1ccccc1 the results were Sm TGR inh inactive[11.4 µM], SARS PLP yeast inactive, HCV inhibitor 4µM, HCMV antiviral inactive and Pf growth 96h inactive.
For CCc1ccc2[nH]c(=O)c(CN(CCN(CC)CC)C(=S)NCc3ccco3)cc2c1 the results were Sm TGR inh inactive, Pf growth 48h 9.28µM, SARS PLP yeast inactive, HCV inhibitor inconclusive, HCMV antiviral inconclusive and Pf growth 96h inactive.
Cc1cc(C)c2c(c1)NC(c1cc3c(cc1Br)OCO3)C1CC=CC21 (stereo not drawn) was read as Sm TGR inh inactive, Pf growth 48h 13µM, SARS PLP yeast inactive, HCV inhibitor inconclusive, HCMV antiviral inactive and Pf growth 96h inactive.
Cc1ccc([N+](=O)[O-])cc1N=Nc1c(-c2ccc([N+](=O)[O-])cc2)[nH]n(C(N)=S)c1=O was read as Sm TGR inh inactive, Pf growth 48h inconclusive, SARS PLP yeast inactive, HCV inhibitor 7.9µM and Pf growth 96h inactive.
COCCCNC(=S)N1CCN(C(c2ccccc2)c2ccccc2)CC1 was read as Sm TGR inh inactive, Pf growth 48h 13.1µM, SARS PLP yeast inactive, HCMV antiviral inactive and Pf growth 96h inactive.
For COc1cccc(NS(=O)(=O)c2cc(-c3cnc(C4CC4)o3)ccc2C)c1 the results were Sm TGR inh inactive and HCMV antiviral -88.9.
Cc1ccc(NC(=O)Cn2nnc(C(=O)NCc3ccc(Cl)cc3)c2N)cc1F was read as Sm TGR inh inactive, Pf growth 48h inactive, SARS PLP yeast inactive, HCV inhibitor inactive, HCMV antiviral inactive and Pf growth 96h inactive.
`CC(=O)c1ccccc1OCC(=O)Nc1cccc(S(=O)(=O)N2CCCC2)c1` gave Sm TGR inh inactive, Pf growth 48h inconclusive, SARS PLP yeast inactive, HCV inhibitor inactive, HCMV antiviral inactive and Pf growth 96h inconclusive.
`Cc1nn(-c2ccccc2)c2sc(C(=O)Nc3ccc(Br)cc3)cc12` gave Sm TGR inh inactive and HCMV antiviral inactive.
O=C(Nc1ccc(N2CCN(C(=O)c3ccc(Cl)cc3)CC2)cc1)c1ccc([N+](=O)[O-])o1 was read as Sm TGR inh inactive, Pf growth 48h 3.29µM, SARS PLP yeast inactive, HCV inhibitor 10µM, HCMV antiviral -95.7 and Pf growth 96h inconclusive.
